Here are results for 31 sequences from the supplement of paper PMC12645437, “Orthogonal IMiD-Degron Pairs Induce Selective Protein Degradation in Cells” (ACS Chemical Biology, 2025).

The test addresses T1, CRBN, Q96SW2.
T1 chain: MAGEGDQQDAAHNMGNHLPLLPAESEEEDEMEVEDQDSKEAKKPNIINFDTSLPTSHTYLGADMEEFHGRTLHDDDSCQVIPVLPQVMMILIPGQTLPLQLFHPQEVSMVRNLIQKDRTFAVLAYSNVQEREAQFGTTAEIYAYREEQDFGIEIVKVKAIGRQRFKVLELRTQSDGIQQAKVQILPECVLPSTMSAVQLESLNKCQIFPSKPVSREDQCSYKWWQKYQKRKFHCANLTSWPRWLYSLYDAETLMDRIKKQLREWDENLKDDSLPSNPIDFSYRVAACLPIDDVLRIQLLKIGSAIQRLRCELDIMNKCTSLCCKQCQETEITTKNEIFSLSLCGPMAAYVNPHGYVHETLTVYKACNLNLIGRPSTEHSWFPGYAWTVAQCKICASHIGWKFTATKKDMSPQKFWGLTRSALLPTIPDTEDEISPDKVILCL
The test is described as follows: log2 fold change of degron read counts, EGFP-low vs EGFP+ sorted cells (limma voom), compound-induced degradation; higher = more compound-induced degradation of the degron-EGFP fusion; degrons are variants of IKZF1/3 zinc finger 2; compound dose not given here. The conditions noted are these: Jurkat, 18 h. The protocol:
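Pooled library of 8380 IKZF3 ZF2 degron mutants (positions 146-167 varied within the IKZF3 130-189 degron; only the varied core is printed, flanks not printed) fused to EGFP with IRES-mCherry, lentivirally expressed in Jurkat cells. mCherry+ cells were treated with one IMiD compound for 18 h (dose not stated) and FACS-sorted into EGFP-low and EGFP+ populations. Degron sequences were counted by NGS, and log2FC (EGFP-low vs EGFP+) was estimated by limma voom over 3 biological replicates.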

[1] abbreviates: compound: compound 19 (5-tert-butyl-thalidomide).
Where [2] appears, read: compound: compound 22 (5-morpholino-thalidomide).
Setting [3] is: compound: compound 33 (diphenyl IMiD analogue).

Over roughly 8,300 sequences, “log2 fold change of degron read counts, EGFP-low vs EGFP+ sorted cells (limma voom), compound-induced degradation” has its median near -1.1; the highest 2% begin near 3.2. The entries come from a sample that favours the highest values as a whole.
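Also: pooled lentiviral library of zinc finger degron-EGFP fusions in mCherry-positive Jurkat cells, FACS-sorted after compound exposure, with degron abundance counted by next-generation sequencing.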

LRCEICGFFCTQKGNLLRHIKL [46L_47R_49E_50I_52G_53F_54F_55C_67L_, Q9UKT9]: the “log2 fold change of degron read counts” value was -0.285 under setting [1], -0.446 under setting [2], 0.954 under setting [3] and 1.12 (compound: thalidomide).
As for FSCNQCGHKFTQKGNLLRHIKL [46F_47S_49N_50Q_52G_53H_54K_55F_67L_, Q9UKT9], the “log2 fold change of degron read counts” value is, setting by setting: under setting [1], -2.24; under setting [2], -2.55; under setting [3], -2.41; (compound: thalidomide) -2.6.
The like results for FACEQCGAYFTQKGNLLRHIKL [46F_47A_49E_50Q_52G_53A_54Y_55F_67L_, Q9UKT9] were, in that order, -0.764, -2.44, -1.5 and -1.62.
On to FCCNQCGHDFTQKGNLLRHIKL [46F_47C_49N_50Q_52G_53H_54D_55F_67L_, Q9UKT9], for which the “log2 fold change of degron read counts” value was -2.95 under setting [1], -3.42 under setting [2], -3.04 under setting [3] and -2.8 (compound: thalidomide).
FDCNQCGRCFTQKGNLLRHIKL [46F_47D_49N_50Q_52G_53R_54C_55F_67L_, Q9UKT9]: the “log2 fold change of degron read counts” value is, setting by setting: under setting [1], -2.4; under setting [2], -2.73; under setting [3], -2.2; (compound: thalidomide) -1.93.
The matching figures for FHCPVCGAAFTQKGNLLRHIKL [46F_47H_49P_50V_52G_53A_54A_55F_67L_, Q9UKT9]: 2.96, 2.4, 2.16 and 0.942.
Regarding FQCPQCGAAFTQKGNLLRHIKL [46F_47Q_49P_50Q_52G_53A_54A_55F_67L_, Q9UKT9], the “log2 fold change of degron read counts” value under setting [1] is -0.422, the “log2 fold change of degron read counts” value under setting [2] was found to be 1.04, the “log2 fold change of degron read counts” value under setting [3] is 0.683 and the “log2 fold change of degron read counts” value (compound: thalidomide) was 3.27.
Take FVCPQCGAAFTQKGNLLRHIKL [46F_47V_49P_50Q_52G_53A_54A_55F_67L_, Q9UKT9]: the “log2 fold change of degron read counts” value was -1.44 under setting [1], 1.34 under setting [2], 1.04 under setting [3] and 1.46 (compound: thalidomide).
Regarding FVCPVCGAAFTQKGNLLRHIKL [46F_47V_49P_50V_52G_53A_54A_55F_67L_, Q9UKT9], the “log2 fold change of degron read counts” value runs as follows: under setting [1], 0.708; under setting [2], 3.2; under setting [3], 2.37; (compound: thalidomide) 3.08.
For the sequence FECPVCGAAFTQKGNLLRHIKL [46F_47E_49P_50V_52G_53A_54A_55F_67L_, Q9UKT9], the “log2 fold change of degron read counts” value was 2.1 under setting [1], -0.445 under setting [2], 2.32 under setting [3] and 3 (compound: thalidomide).
The matching figures for FGCPVCGAAFTQKGNLLRHIKL [46F_47G_49P_50V_52G_53A_54A_55F_67L_, Q9UKT9]: 3.32, 2.34, 2.97 and 1.29.
As to FYCPQCGAAFTQKGNLLRHIKL [46F_47Y_49P_50Q_52G_53A_54A_55F_67L_, Q9UKT9], the “log2 fold change of degron read counts” value is 1.03 under setting [1], 1.46 under setting [2], 1.86 under setting [3] and -0.429 (compound: thalidomide).
Consider FWCPVCGAAFTQKGNLLRHIKL [46F_47W_49P_50V_52G_53A_54A_55F_67L_, Q9UKT9], for which the “log2 fold change of degron read counts” value stood at 3.13 under setting [1], 3.69 under setting [2], 2.44 under setting [3] and 1.11 (compound: thalidomide).
Turning to FMCPVCGAAFTQKGNLLRHIKL [46F_47M_49P_50V_52G_53A_54A_55F_67L_, Q9UKT9], the “log2 fold change of degron read counts” value was determined as 1.72 under setting [1], 2.21 under setting [2], 3.08 under setting [3] and 2.11 (compound: thalidomide).
For FICPVCGAAFTQKGNLLRHIKL [46F_47I_49P_50V_52G_53A_54A_55F_67L_, Q9UKT9], the “log2 fold change of degron read counts” value is, setting by setting: under setting [1], -0.386; under setting [2], 2.86; under setting [3], 2.22; (compound: thalidomide) 2.77.
Turning to FCCPVCGAAFTQKGNLLRHIKL [46F_47C_49P_50V_52G_53A_54A_55F_67L_, Q9UKT9], the “log2 fold change of degron read counts” value turned out to be 3.16 under setting [1], 2.58 under setting [2], 2.48 under setting [3] and 2.16 (compound: thalidomide).
As for FQCPVCGAAFTQKGNLLRHIKL [46F_47Q_49P_50V_52G_53A_54A_55F_67L_, Q9UKT9], the “log2 fold change of degron read counts” value was 2.54 under setting [1], 3.1 under setting [2], 2.52 under setting [3] and 3.69 (compound: thalidomide).
As for FFCPICGRMFTQKGNLLRHIKL [46F_47F_49P_50I_52G_53R_54M_55F_67L_, Q9UKT9], the “log2 fold change of degron read counts” value is, setting by setting: under setting [1], 0.209; under setting [2], -0.113; under setting [3], 0.441; (compound: thalidomide) -0.935.
Regarding FHCNICGAQFTQKGNLLRHIKL [46F_47H_49N_50I_52G_53A_54Q_55F_67L_, Q9UKT9], the “log2 fold change of degron read counts” value by setting is: under setting [1], 0.655; under setting [2], 1.29; under setting [3], 1.05; (compound: thalidomide) -0.181.
In the case of FYCEICGRCFTQKGNLLRHIKL [46F_47Y_49E_50I_52G_53R_54C_55F_67L_, Q9UKT9], the “log2 fold change of degron read counts” value under setting [1] came to 0.939, the “log2 fold change of degron read counts” value under setting [2] worked out at 0.533, the “log2 fold change of degron read counts” value under setting [3] was determined as 1.13 and the “log2 fold change of degron read counts” value (compound: thalidomide) was -0.963.
In the case of FKCEQCGAVFTQKGNLLRHIKL [46F_47K_49E_50Q_52G_53A_54V_55F_67L_, Q9UKT9], the “log2 fold change of degron read counts” value reads like this: under setting [1], -3.73; under setting [2], -2.96; under setting [3], -3.73; (compound: thalidomide) -3.19.
As for FKCNQCGAVFTQKGNLLRHIKL [46F_47K_49N_50Q_52G_53A_54V_55F_67L_, Q9UKT9], the “log2 fold change of degron read counts” value is -2.58 under setting [1], -2.71 under setting [2], -3.07 under setting [3] and -2.52 (compound: thalidomide).
The matching figures for LCCNQCGFACTQKGNLLRHIKL [46L_47C_49N_50Q_52G_53F_54A_55C_67L_, Q9UKT9]: -1.66, -2.13, -1.86 and -1.41.
For FICNQCGRGFTQKGNLLRHIKL [46F_47I_49N_50Q_52G_53R_54G_55F_67L_, Q9UKT9], the “log2 fold change of degron read counts” value under setting [1] was -3.02, the “log2 fold change of degron read counts” value under setting [2] is -3.8, the “log2 fold change of degron read counts” value under setting [3] is -3.62 and the “log2 fold change of degron read counts” value (compound: thalidomide) was -2.96.
As for FVCNQCGRLFTQKGNLLRHIKL [46F_47V_49N_50Q_52G_53R_54L_55F_67L_, Q9UKT9], the “log2 fold change of degron read counts” value reads like this: under setting [1], -1.99; under setting [2], -2.78; under setting [3], -1.99; (compound: thalidomide) -1.68.
In the case of FLCPVCGAAFTQKGNLLRHIKL [46F_47L_49P_50V_52G_53A_54A_55F_67L_, Q9UKT9], the “log2 fold change of degron read counts” value is, setting by setting: under setting [1], 0.86; under setting [2], 0.132; under setting [3], 1.81; (compound: thalidomide) 1.42.
FACPVCGAAFTQKGNLLRHIKL [46F_47A_49P_50V_52G_53A_54A_55F_67L_, Q9UKT9]: the “log2 fold change of degron read counts” value under setting [1] was 3.6, the “log2 fold change of degron read counts” value under setting [2] was 2.87, the “log2 fold change of degron read counts” value under setting [3] was found to be 1.74 and the “log2 fold change of degron read counts” value (compound: thalidomide) is 1.56.
As to FVCDVCGAAFTQKGNLLRHIKL [46F_47V_49D_50V_52G_53A_54A_55F_67L_, Q9UKT9], the “log2 fold change of degron read counts” value is, setting by setting: under setting [1], -0.53; under setting [2], 1.92; under setting [3], 0.755; (compound: thalidomide) 1.42.
For the sequence FWCDVCGAAFTQKGNLLRHIKL [46F_47W_49D_50V_52G_53A_54A_55F_67L_, Q9UKT9], the “log2 fold change of degron read counts” value under setting [1] amounted to 2.61, the “log2 fold change of degron read counts” value under setting [2] is 3.37, the “log2 fold change of degron read counts” value under setting [3] was 1.17 and the “log2 fold change of degron read counts” value (compound: thalidomide) is -0.68.
The like results for FRCPVCGAAFTQKGNLLRHIKL [46F_47R_49P_50V_52G_53A_54A_55F_67L_, Q9UKT9] were, in that order, 2.21, 2.41, 2.44 and 2.31.
In the case of FYCDVCGAAFTQKGNLLRHIKL [46F_47Y_49D_50V_52G_53A_54A_55F_67L_, Q9UKT9], the “log2 fold change of degron read counts” value under setting [1] stood at 2.59, the “log2 fold change of degron read counts” value under setting [2] came out at 2.94, the “log2 fold change of degron read counts” value under setting [3] worked out at 1.59 and the “log2 fold change of degron read counts” value (compound: thalidomide) was -1.42.
